Molecules are shown by their SMILES. About 83,000 compounds went through this panel and 20% of them were active in at least one assay; those are over-represented in the sample as a whole.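 Step 1: grow cells in 96-well plates. Step 2: add test compound at a single concentration. Step 3: incubate 48 h. Step 4: record percent growth.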 A number with no mark means an inactive call. Active and inactive are the calls of the source.

This experiment concerns HOP-92 NSCLC. Description: NCI-60 one-dose screen, 48 h (100 = growth as untreated, 0 = no growth, -100 = all killed). Conditions: 10 µM unless noted. The procedure:
Growth inhibition of the HOP-92 human Non-Small Cell Lung tumor cell line is measured as a screen for anti-cancer activity. Cells are grown in 96 well plates and exposed to the test compound for 48 hours. Compounds are tested at a single concentration, which is 10^-5 M for most compounds. The reported endpoint is percent growth (GI% or GIPRCNT), where numbers from 0 - 100% represent growth inhibition, and numbers from -100% - 0 represent cell death. For example, a value of 40 represents 60% growth inhibition. A value of 0 means no net growth occurred over the course of the experiment. A value of -40 indicates 40% of cells at the beginning of the experiment died by the end of the experiment. A value of -100 means all cells are dead at the end of the experiment.
NCI-60 Human Tumor Cell Lines Screen was performed using the standard one-dose NCI protocol, which is described in more detail at https://dtp.cancer.gov/discovery_development/nci-60/default.htm.
Compounds with GIPRCNT values below 10 were considered active. Activity score was based on GIPRCNT using the following formula: […]
Score is 0 for GIPRCNT values of 100 or above, 50 for GIPRCNT values of 0, and 100 for GIPRCNT values of -100.
Consider `C#C[C@]1(O)CC[C@H]2[C@@H]3CC=C4c5sc(-c6ccccc6)nc5CC[C@]4(C)[C@H]3CC[C@@]21C`, for which the growth is 77%. As to `COC(=O)c1nc(-c2ccccc2)oc1S(=O)(=O)NCC(c1ccc(Cl)cc1)N1CCCCC1` (stereo not given), the growth is 48.8%. Take `CCOC(=O)C1=C(c2ccccc2)N=C2SC=C(c3cccc([N+](=O)[O-])c3)N2C1c1ccc(O)cc1` (stereo not given): the growth was 90.1%. In the case of `O=c1c(Cc2ccc(F)cc2)cc(-c2ccccc2)nn1C/C(=N/O)c1ccccc1` it was 42.6%. In the case of `Cn1cc(-c2csc(-c3cn(C)c4ccc(F)cc34)n2)c2cnccc21` it was 70.8%; in that of `COC1CC(O)C2=C(CC3C(/C(C)=C\CC=C(C)C)CCC3(C)O2)C1=O` (stereo not given), 97.5%; in that of `Cc1c(C)c2c(c(C)c1OC(=O)CCC(=O)[O-])CCC(C)(CCCCCCCCCCC[P+](c1ccccc1)(c1ccccc1)c1ccccc1)O2` (stereo not given), -82.7% (active). Consider `Cc1ccc2nc(/C=C/c3ccc(N(C)C)cc3)cc(C)c2c1`, for which the growth is 25.7%. Turning to `O=C(CNc1ncco1)Nc1ccc(S(=O)(=O)c2ccc(NC(=O)CNc3ncco3)cc2)cc1`, the growth was 81%. On to `c1ccc(-c2nc(N3CCNCC3)c3oc(-c4ccccc4)nc3n2)cc1`, for which the growth was -53.1% (active). In the case of `[2H]C([2H])([2H])Oc1ccc(/C=C/C(=O)/C=C(/C=C/c2ccc(OC([2H])([2H])[2H])c(OC([2H])([2H])[2H])c2OC([2H])([2H])[2H])OB(F)F)c(OC([2H])([2H])[2H])c1OC([2H])([2H])[2H]` it was 74.1%; in that of `COc1cc(-c2c(-c3ccccc3)c[nH]c2C(=O)NCCCO)c(OC)c2c1OCO2`, 97%. In the case of `COc1ccc(/C=N/NC(=O)Cn2nnc3ccccc32)cc1` it was 104%; in that of `COC(=O)[C@@H](Cc1c[nH]c2ccccc12)NC(=O)[C@H](Cc1ccccc1)NCc1ccncc1`, 91.5%. In the case of `Cc1nc2c(c(-c3ccccc3)n1)Cc1c(ccc3ccccc13)O2` it was 81.9%. `COc1ccc(Nc2nc(Nc3cc(C)[nH]n3)c3cc(OC)c(OC)cc3n2)cc1`: the growth is -84.6% [20 µM] (active). In the case of `O=C(OCC(O)(CO)C(=O)NC12CC3CC(CC(C3)C1)C2)c1ccc(Cl)cc1` (stereo not given) it was 101%; in that of `CN1CCN(Cc2ccc(NC(=O)c3cncc(C#Cc4c(N)ncc5cc(F)ccc45)c3)cc2C(F)(F)F)CC1`, -14.2% (active). In the case of `c1ccc2cc(Cn3cc[n+](Cc4ccc5ccccc5c4)c3)ccc2c1` it was -13.3% (active); in that of `CC(=O)OCCOc1cc(Cl)c(Cl)cc1Cl`, 82.3%. In the case of `O=C1C2C(c3cccs3)C=C(c3ccc(Cl)cc3)N2C(=S)N1c1ccccc1` (stereo not given) it was 97.2%. With `COc1ccc(-c2nc3cc(C(=O)NC4CCCCC4)ccc3n2C2CCCCC2)cc1`, the growth is 121%. `CCOC(=O)c1c(C)nc2c(c1N)C(=O)C(=O)N2CCc1ccc(OC)c(OC)c1`: the growth is 81.8%. Consider `Cc1[nH]c(C2CC(c3ccc(C(F)(F)F)c(F)c3)=NN2C)c(C)c1C(=O)NCC(F)(F)F` (stereo not given), for which the growth is 114%. As for `CC(C)(C)c1ccc(C(=O)Nc2sc3c(c2C#N)CCC(=O)C3)cc1`, the growth was -25% (active).

In the case of `COC(=O)[C@H]1Cc2c([nH]c3ccccc23)[C@H](c2ccc3c(c2)OCO3)N1`, the growth is 84.9%.

Take `C=C(CNCCc1ccc(O)cc1)[C@@H]1CC[C@]2(CO)CC[C@]3(C)[C@H](CC[C@@H]4[C@@]5(C)CCC(N)C(C)(C)[C@@H]5CC[C@]43C)[C@@H]12` (stereo not given in full): the growth is -78.8% (active). In the case of `COc1ccc(S(=O)(=O)Oc2ccc(-c3sc4cc(OS(=O)(=O)c5ccc(OC)cc5)ccc4c3C(=O)c3ccc(OCCN4CCCCC4)cc3)cc2)cc1` it was 108%; in that of `O=C1/C(=C/c2ccc(-c3ccc(Cl)cc3)o2)SC(=S)N1CCc1ccc(O)cc1`, 55.3%. In the case of `CCOC(=O)CCC(=O)P(=O)(O)O` it was 38.9%.

Regarding `CC1=C2[C@@H](CC1)[C@]1(C)O[C@@](C(C)C)(C[C@H]1OC(=O)CO)[C@H]2OC(=O)CCCc1ccccc1`, the growth was 37.4%.

As to `COc1ccc(/C=C\c2cc(OC)c(OC)c(OC)c2)cc1OCC(=O)Nc1nc2ccccc2s1`, the growth is 50.6%. In the case of `O=C(/C=C/c1ccc(Cl)cc1)c1ccc(Nc2ccnc3cc(Cl)ccc23)cc1` it was 15.2%; in that of `Cc1ccc(S(=O)(=O)c2nc(-c3ccccc3)oc2S(C)=O)cc1` (stereo not given), -51.8% (active); in that of `O=C(Nc1ccccc1)Nc1ccccc1CNc1nc(Nc2ccc(OCCN3CCCC3)cc2)ncc1Cl`, 65.1%. In the case of `COc1cc(/C=C2\C(=O)N(CCOc3cc(O)c4c(=O)cc(-c5ccccc5)oc4c3)c3ccccc32)cc(OC)c1O` it was 80.5%; in that of `Cc1ccc(C(F)(F)F)cc1N1CCN(C(=O)[C@H]2C[C@H]2c2ccc(C(F)(F)F)nc2)CC1`, 60.5%. As for `O=C1C(Nc2ccc(Br)cc2)=C(I)C(=O)c2ncccc21`, the growth was -82.6% (active). In the case of `C=C(C)[C@@H]1CC[C@]2(COCCCNCCCN)CC[C@]3(C)[C@H](CC[C@@H]4[C@@]5(C)CC[C@H](OCCCN)C(C)(C)[C@@H]5CC[C@]43C)[C@@H]12` it was 75.3%. For the molecule `Cc1oc2ccc(O)c(CN3CCCCCC3)c2c1C(=O)Nc1ccc(C(F)(F)F)cc1`, the growth was 34.9%.

These data come from PubChem BioAssay (NCI).
